Our source for the INHIBITION values is ChEMBL document CHEMBL4513216, “Probing the Open Global Health Chemical Diversity Library for Multistage-Active Starting Points for Next-Generation Antimalarials” (ACS Infect Dis, 2020).

In all, about 69,000 compounds went through this assay and about 8,600 (12%) showed an effect of 50% or more. Many of the other results were omitted from the sample, so strong results are more common in it than they were.

The test system of this assay is Plasmodium berghei. Briefly: Screen against P. berghei liver stage (PbLuc), transformed with Luciferase, at 10uM. It counts as functional, HepG2. The conditions noted are these: tested at 10 uM.
In the case of `CCOCC1CN(CCN(C)C)Cc2cnn(CC3CCCC3)c21` (stereo not given), the INHIBITION is recorded as 41.2%. Turning to `Cc1ccc(CN(Cc2ccccn2)C(=O)CCC2CCCN(C)C2)s1` (stereo not given), the INHIBITION turned out to be 49%.

`Cc1cc(-c2cnc(NCc3cccnc3)nc2C(C)(C)C)on1`: the INHIBITION worked out at 83.6%.

Regarding `CCc1noc(CN(CC)Cc2cc3ccc(C)cc3[nH]c2=O)n1`, the INHIBITION worked out at 9.56%.

For `O=C(CCN1CCCC1c1cccc2c1OCCO2)N1CCCCC1` (stereo not given), the INHIBITION turned out to be 40.6%. As to `Cc1cnn(CC2CN(CC(=O)N(C)Cc3cccs3)CCO2)c1` (stereo not given), the INHIBITION is 35.3%. As for `Cc1cc(C)nc(Nc2cccc(C3CCCN(C(C)C)C3)n2)n1` (stereo not given), the figure is -21.4%. Consider `CNC(=O)[C@@H](CC(C)C)N1CCC[C@H]1C(=O)N(C)Cc1cccnc1`, for which the INHIBITION is 45.1%. `COC[C@@]12CCO[C@@H]1CCN(Cc1ccc(C)s1)C2`: the INHIBITION was found to be 55.7%. As for `Cc1cc(C)c(CNC(=O)c2ccc3c(c2)CCC3)c(=O)[nH]1`, the figure is 50.3%. As for `O=C(c1cc(=O)[nH]c(=O)[nH]1)N1CCCCC1c1ccc(F)cc1` (stereo not given), the INHIBITION is on record as 30.1%. As for `NC(=O)C1(c2cnccn2)CCCN1Cc1ccc(Cl)c(F)c1` (stereo not given), the INHIBITION is given as -6.3%. Consider `CCC(CN1CCOCC1)n1cncc1-c1ccc2c(c1)CCCN2C` (stereo not given), for which the INHIBITION was 39.7%. Regarding `Cc1cnn(CC2CN(c3ncnc4c3CCC4)CCO2)c1` (stereo not given), the INHIBITION turned out to be 63%. For `CN(Cc1noc(C2CC2)n1)C1CCN(Cc2nnc(C3CC3)o2)C1` (stereo not given), the INHIBITION is 51.6%.

For the compound `COC(=O)c1cccc(C(=O)N(C)Cc2ccsc2)c1`, the INHIBITION is recorded as 13.8%. In the case of `COC(=O)c1ccc(NC(C)c2ccc3c(c2)CC(=O)N3)nn1` (stereo not given) it was -4.12%.

Turning to `Cc1nc2ccc(C(=O)N3CCn4c(nnc4C4CC4)C3)cc2nc1C`, the INHIBITION was determined as 48.6%. With `CC(C)CN1CCS(=O)(=O)[C@@H]2CCN(S(=O)(=O)CC(C)C)CC[C@@H]21`, the INHIBITION is listed as 2.41%.

Consider `N#Cc1ccc(CN2CCN(c3cncc(Cl)n3)CC2=O)cc1`, for which the INHIBITION is reported as -5.33%. Regarding `CN(C)S(=O)(=O)N1CCC(C)(c2ncc(C(N)=O)s2)CC1`, the INHIBITION stood at -7.66%. In the case of `CC(C)Oc1ccc(CNC(=O)CN(C)S(C)(=O)=O)cc1F` it was 13.375%. Take `COC(C)(C)C(=O)NCC1CCN(Cc2cc3ccccc3[nH]2)C1` (stereo not given): the INHIBITION amounted to 40.8%.

Take `CN(Cc1ccncc1)C(=O)CCNS(=O)(=O)c1cccnc1`: the INHIBITION was 20.9%. As for `Cc1ccc(Oc2cc(CN)ccn2)cc1C`, the INHIBITION is 45.7%. With `OCCN(Cc1ccccc1)Cc1ccsc1`, the INHIBITION stood at 3.96%. `O=C(CNC(=O)Nc1c(F)cc(F)cc1-c1ccccc1)NC1CC1`: the INHIBITION was 3.93%. Take `CN(Cc1csc(-c2ccccc2)n1)Cc1ncccc1C(=O)O`: the INHIBITION amounted to 25.5%. In the case of `CC(C)Cc1cc(C(=O)N2CCC(C(=O)N3CCOCC3)CC2)on1` it was 31.2%; in that of `CC(=O)c1cccc(NC(=O)NCCOCC2CC2)c1`, -35.9%.
